Reference: PubChem BioAssay (NCATS)
Results filed as inconclusive are left out. Activity calls are given as the source filed them. Calls follow the shape of the dose curve; as a rule, active = well fitted cell-killing curve with a large enough effect; inconclusive = small, poorly fitted or top-dose-only effect, or effect the other way; inactive = flat fitted curve, though single readings scatter.

What follows are molecules tested on HeLa (assay: Primary qHTS to identify gynecologic anti-cancer compounds using libraries of approved drugs and bioactive compounds (AID 1345084; also: nearly all actives have a fitted effect of over 55% in size)). Conditions: Gynecologic cancer cell panel viability, ATPlite luminescence, 48 h; series mostly up to 57.5 µM; activity change, negative = cytotoxicity: at the top concentration.
How it was run: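 Measured: luminescence after ATPlite addition (15 min, RT). Exposure: 48 h, 37 C, 5% CO2.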
% is scaled to controls: 0 for no effect and ±100 for the full control effect; potency is read from the fitted curve at half-maximal effect.

Row | Structure (SMILES) | activity change, negative = cytotoxicity | Potency
1 | COc1ccc(-c2nc(-c3ccc(-c4cccc(Cl)c4)o3)[nH]c2-c2ccc(OC)cc2)cc1 | 8.89% (inactive) | –
2 | CC(=O)c1c(O)cc(O[C@@H]2O[C@H](CO)[C@@H](O)[C@H](O)[C@H]2O)cc1O | 8.74% [at 38.5 µM] (inactive) | –
3 | C=C1C(O)C(O)C2(CC3C(C)=CCC4C(C)(CO)CCCC34C)OC2C1O (centres undefined) | 3.21% [at 38.5 µM] (inactive) | –
4 | O=C1NC(Cc2c[nH]c3ccccc23)C(=O)NC1Cc1c[nH]c2ccccc12 (centres undefined) | -2.4% [at 38.5 µM] (inactive) | –
5 | CC1CCC2(C=O)C(CO)=CCCC2C1(C)CC(=O)O (centres undefined) | 9.67% (inactive) | –
6 | COc1cc(C)c(C(=O)O[C@H]2[C@@H](OC(C)=O)[C@H](n3ccc(=O)[nH]c3=O)O[C@@H]2CO)c(OC)c1 | -1.66% [at 25.3 µM] (inactive) | –
7 | COC(=O)C1=CO[C@@H](O[C@@H]2O[C@H](CO)[C@@H](O)[C@H](O)[C@H]2O)[C@@H]2[C@@](C)(O)[C@@H](OC(=O)/C=C/c3ccc(O)cc3)C[C@]12O | -1.16% [at 25.3 µM] (inactive) | –
8 | C[C@@H]([C@@H](O)c1ccc(O)cc1)N1CCC(O)(c2ccccc2)CC1 | -0.376% (inactive) | –
9 | N#C[C@@H]1C[C@H](F)CN1C(=O)CNC1[C@H]2CN(C(=O)c3ccc(F)cc3)C[C@@H]12 (some centres undefined) | 8.92% (inactive) | –
10 | C=C1CCC2C(C)(C(=O)OC)CCCC2(C)C1CCC(C)CC(=O)O (centres undefined) | 0.975% [at 38.5 µM] (inactive) | –
11 | C[C@@H]1C(=O)O[C@H]2C[C@]34[C@H]5C[C@@H](C(C)(C)C)[C@]36[C@@H](OC(=O)[C@H]6O)O[C@]4(C(=O)O5)[C@]21O | -14.9% [at 25.3 µM] (inactive) | –
12 | COC(=O)C1=COC(O[C@@H]2O[C@H](CO)[C@@H](O)[C@H](O)[C@H]2O)[C@H]2[C@@H]1[C@H](OC(=O)CCc1ccc(O)cc1)C[C@]2(C)O (some centres undefined) | 7.82% [at 25.3 µM] (inactive) | –
13 | CC(=O)OC[C@H]1O[C@H](O[C@]2(CO)O[C@H](CO)[C@@H](OC(=O)/C=C/c3ccccc3)[C@@H]2O)[C@H](O)[C@@H](O)[C@@H]1O | -6.6% [at 25.3 µM] (inactive) | –
14 | C=C(C)C1CC[C@]2(C(=O)O)CC[C@]3(C(=O)O)[C@H](CCC4[C@@]5(C)CC[C@H](O)C(C)(C)C5CC[C@]43C)C12 (some centres undefined) | -11.2% [at 25.3 µM] (inactive) | –
15 | COc1cc(/C=C/C(=O)O[C@H]2[C@H](O)[C@@H](CO)O[C@@]2(CO)O[C@H]2O[C@H](CO)[C@@H](O)[C@H](O)[C@H]2O)ccc1O | 2.51% [at 25.3 µM] (inactive) | –
16 | CC1(C(=O)O)CCCC2(C)C3CCC4CC3(CCC12)CC4=O (centres undefined) | -3.21% (inactive) | –
17 | C/C=C/C(O)C1OC(=O)CC1Nc1ccc(C(=O)O)cc1 (centres undefined) | 5.19% (inactive) | –
18 | C=C(CO[C@@H]1O[C@H](CO[C@@H]2OC[C@](O)(CO)[C@H]2O)[C@@H](O)[C@H](O)[C@H]1O)C1Cc2cc(C(C)=O)ccc2O1 (some centres undefined) | -1.93% [at 25.3 µM] (inactive) | –
19 | COc1ccc([C@@]2(O)c3c(ccc4c3OC(C)(CCC=C(C)C)C=C4)NC(=O)[C@@H]2OC)cc1 (some centres undefined) | -2.4% [at 25.3 µM] (inactive) | –
20 | C=C1C[C@]23C[C@H]1[C@@H](O)C[C@H]2[C@@]12C=C[C@H](O)[C@@](C)(C(=O)O1)[C@H]2[C@@H]3C(=O)O | 2.23% [at 38.5 µM] (inactive) | –

Row | Structure (SMILES) | activity change, negative = cytotoxicity | Potency
21 | C=C1C(=O)O[C@@H]2C[C@H](C)[C@@]3(O)C=C(C(C)=O)[C@]4(CC3C[C@H]12)C(=O)O[C@H]1C[C@@H](C)C(CCC(C)=O)=CC[C@H]14 (some centres undefined) | 7.85% [at 25.3 µM] (inactive) | –
22 | CCC(C)C(=O)OC1CC(C)C=C2C=CC(C)C(CCC(O)CC(O)CC(=O)O)C21 (centres undefined) | 0.983% [at 25.3 µM] (inactive) | –
23 | OC[C@H]1O[C@@H](OCCc2ccccc2)[C@H](O[C@@H]2OC[C@](O)(CO)[C@H]2O)[C@@H](O)[C@@H]1O | 1.82% [at 25.3 µM] (inactive) | –
24 | CC1=C(C(=O)O)/C(=C\CO[C@@H]2O[C@H](CO)[C@@H](O)[C@H](O)[C@H]2O)C(OC(=O)/C=C\c2ccc(O)cc2)C1 (some centres undefined) | -1.39% [at 25.3 µM] (inactive) | –
25 | CC1(C)CCCC2(C)C1C(O)C=C(CO)C2(O)CO (centres undefined) | -3.09% (inactive) | –
26 | C/C=C(\C)C(=O)OCC1OC(OC2OC(COC(=O)/C(C)=C/C)C(OC3OC(CO)C(OC(=O)/C(C)=C/C)C(OC(=O)/C(C)=C/C)C3O)C(O)C2O)C(O)C(O)C1OC1OC(CO)C(OC(=O)/C(C)=C/C)C(OC(=O)/C(C)=C/C)C1O (centres undefined) | 29.5% [at 11.6 µM] (inactive) | –
27 | COc1c2c(c(C)c3c1C(=O)OC3)O[C@@]1(C)CCC3(C(C)(C)O)OC(=O)CC[C@]3(C)[C@H]1C2 (some centres undefined) | 2.19% [at 25.3 µM] (inactive) | –
28 | COc1ccc(C[C@H](N)C(=O)N[C@@H]2[C@H](O)[C@H](n3cnc4c(N(C)C)ncnc43)O[C@@H]2CO)cc1 | – | 1260 nM (active)
29 | OC1CCC(Nc2ncc3nc(Nc4c(F)cc(F)cc4F)n([C@H]4CCOC4)c3n2)CC1 (some centres undefined) | -11.7% (inactive) | –
30 | Cn1cc(-c2ccc3nnc(Sc4ccc5nn(C)cc5c4)n3n2)cn1 | 0.433% (inactive) | –
31 | COc1cc(N)c(Cl)cc1C(=O)NC[C@@H]1CCN2CCC[C@@H]12 | 9.22% (inactive) | –
32 | CC1(C)CCCC2(C)C1CC=C1C(=O)OC(O)C12O (centres undefined) | 0.23% (inactive) | –
33 | CCOc1ccc(S(=O)(=O)n2c(C)nc3ccccc32)cc1 | 4.89% [at 25.3 µM] (inactive) | –
34 | CC(C)[C@H]1CC[C@@]2(O)COC(=O)[C@H]2[C@@H]1/C=C(\CO)C(=O)O | 3.13% (inactive) | –
35 | CC(O)CO[C@@H]1O[C@H](CO)[C@@H](O)[C@H](O)[C@H]1O (some centres undefined) | -1.69% (inactive) | –
36 | CC1(C=O)CC[C@]2(C(=O)O[C@@H]3O[C@H](CO)[C@@H](O)[C@H](O)[C@H]3O)CC[C@]3(C)C(=CCC4[C@@]5(C)C[C@H](O)[C@H](O[C@@H]6OC[C@@H](O)[C@H](O)[C@H]6O)[C@@](C)(CO)C5CC[C@]43C)C2C1 (some centres undefined) | -5.1% [at 11.6 µM] (inactive) | –
37 | COC1C(CO)OC(n2cnc3c(=O)[nH]cnc32)C1O (centres undefined) | 0.315% (inactive) | –
38 | Cc1csc(NC(=O)c2ccc(COc3cccc(Cl)c3)o2)n1 | -7.51% (inactive) | –
39 | CC[C@@](C)(Nc1ccnc(-c2c[nH]c3ncccc23)n1)C(=O)NCC(F)(F)F | -8.57% (inactive) | –
